Results published in PubChem BioAssay.
Activity calls are given as the source filed them. Unless noted, no rule for the calls is given here.

Assays:
[1] = HepG2 liver cancer cell viability effects, profiling panel, resazurin fluorescence, 24 h, PK04 Diversity Set (AID 1172); settings: higher = more signal; also: test concentration not given here
[2] = basal S. cerevisiae growth modulation, no modifier, primary screen, OD600, strain BY4716, 24 h, basal condition (AID 1173); settings: OD600, 24 h, higher = more signal, called active from +8 up or from −8 down
[3] = MM1S myeloma cell viability, profiling panel, resazurin fluorescence, basal, 24 h, PK04 Diversity Set (AID 1174); settings: higher = more signal, called active from +8 up or from −8 down;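 also: MM1S multiple myeloma cell line; test concentration not given here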
[4] = target: Dihydroorotate dehydrogenase (quinone), mitochondrial (Plasmodium falciparum (isolate 3D7)) (UniProt Q08210); assay: PfDHODH enzyme inhibitors, primary screen, biochemical, C-terminal His tag, absorbance 600 nm (AID 1175); settings: DCIP absorbance 600 nm, higher = more signal, called active from +8 up or from −8 down;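 also: recombinant parasite enzyme with a five histidine tag at its C terminus; test concentration not given here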
Sequence of Dihydroorotate dehydrogenase (quinone), mitochondrial (Plasmodium falciparum (isolate 3D7)) (Q08210 whole entry, looked up): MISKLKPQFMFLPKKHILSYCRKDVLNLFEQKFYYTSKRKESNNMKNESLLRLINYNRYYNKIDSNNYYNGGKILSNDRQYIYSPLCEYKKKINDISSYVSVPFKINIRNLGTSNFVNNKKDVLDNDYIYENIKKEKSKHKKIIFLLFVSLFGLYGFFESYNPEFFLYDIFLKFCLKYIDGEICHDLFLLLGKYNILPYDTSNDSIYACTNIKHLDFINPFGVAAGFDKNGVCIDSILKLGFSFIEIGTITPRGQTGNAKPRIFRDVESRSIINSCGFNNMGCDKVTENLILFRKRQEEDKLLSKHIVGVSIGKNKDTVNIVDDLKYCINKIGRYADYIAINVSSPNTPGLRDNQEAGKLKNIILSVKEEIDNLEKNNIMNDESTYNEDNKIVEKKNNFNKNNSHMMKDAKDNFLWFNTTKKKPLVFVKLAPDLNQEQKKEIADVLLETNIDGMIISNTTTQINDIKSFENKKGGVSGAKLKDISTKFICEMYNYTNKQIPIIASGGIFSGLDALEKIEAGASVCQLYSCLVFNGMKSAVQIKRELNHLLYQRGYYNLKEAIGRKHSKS

[5] = P. aeruginosa biofilm formation inhibitors, primary screen, strain PAO1, LB-PBS medium, absorbance 600 nm (AID 1176); also: test concentration not given here; settings: P. aeruginosa PAO1 growth/biofilm, A600, 12 h; higher = more signal
[6] = S. cerevisiae RM11-1a growth modifiers, primary screen, strain RM11-1a, OD600, basal, 24 h (AID 1177); settings: OD600, 24 h, higher = more signal, called active from +8 up or from −8 down;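 also: cultures grown under basal conditions with no added stressor; test concentration not given here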
[7] = E. coli acrAB mutant growth effects, primary screen, E. coli filamentation inducers, strain DRC39, OD650, 24 h (AID 1178); settings: higher = more signal, called active from +8 up or from −8 down;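 also: growth measured as culture turbidity by optical density at 650 nm; test concentration not given here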
[8] = E. coli acrAB mutant growth effects, primary screen, E. coli filamentation inducers, strain DRC39, OD650, 48 h (AID 1179);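 also: screen aims at cell division blockers that make cells filament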; settings: E. coli DRC39 delta-acrAB growth, higher = more signal, called active from +8 up or from −8 down
[9] = RPMI8226 myeloma cell viability, profiling panel, resazurin fluorescence, basal, 24 h, PK04 Diversity Set (AID 1180); settings: higher = more signal;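 also: RPMI8826 multiple myeloma cell line at 5000 cells per well; test concentration not given here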
[10] = target: E3 ubiquitin-protein ligase XIAP (Homo sapiens) (UniProt P98170); assay: XIAP binders, primary screen, biophysical, small-molecule microarray, fluorescence 635 nm (AID 1181); settings: small-molecule microarray binding, higher = more signal;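 also: score merges 667 nm emission and signal to noise over triplicate slides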
Sequence of E3 ubiquitin-protein ligase XIAP (Homo sapiens) (P98170 whole entry, looked up): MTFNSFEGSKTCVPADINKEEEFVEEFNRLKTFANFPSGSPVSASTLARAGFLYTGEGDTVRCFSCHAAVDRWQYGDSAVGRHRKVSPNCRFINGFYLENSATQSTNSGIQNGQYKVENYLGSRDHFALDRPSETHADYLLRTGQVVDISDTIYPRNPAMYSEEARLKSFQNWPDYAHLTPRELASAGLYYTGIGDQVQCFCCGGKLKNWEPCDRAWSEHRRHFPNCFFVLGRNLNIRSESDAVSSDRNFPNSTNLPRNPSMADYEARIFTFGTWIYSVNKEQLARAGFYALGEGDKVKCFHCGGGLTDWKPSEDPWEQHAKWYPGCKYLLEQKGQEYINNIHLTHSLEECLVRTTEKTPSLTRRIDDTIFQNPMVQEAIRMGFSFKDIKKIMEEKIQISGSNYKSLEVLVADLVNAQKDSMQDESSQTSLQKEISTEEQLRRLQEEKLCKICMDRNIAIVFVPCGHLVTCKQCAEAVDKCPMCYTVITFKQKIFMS

| Compound | z-score [1] | z-score [2] | z-score [3] | composite z-score [4] | z-score [5] | z-score [6] | z-score [7] | z-score [8] | z-score [9] | composite z-score [10] |
| --- | --- | --- | --- | --- | --- | --- | --- | --- | --- | --- |
| CC(C)(C)OC(=O)CC[C@@]1(C(=O)NCC(O)CO)N=C(c2ccc(OCCCO)cc2)O[C@@H]1c1ccccc1CN=[N+]=[N-] (stereo not given in full) | 0.507 | -0.215 (inactive) | -0.0579 (inactive) | 0.345 (inactive) | 0.869 (inactive) | -0.181 (inactive) | 0.642 (inactive) | -0.154 (inactive) | 0.126 | 0.153 |
| CCN(CC)c1ccc(N2CC=CC34O[C@@H]5/C=C\CCCOC(=O)C5[C@H]3C(=O)N(C(C)CO)[C@@H]4C2=O)cc1 (stereo not given in full) | 0.242 | -0.566 (inactive) | 0.516 (inactive) | -2.25 (inactive) | -0.14 (inactive) | -0.355 (inactive) | 1.9 (inactive) | 1.92 (inactive) | 0.778 | 0.115 |
| CC(CO)N1C(=O)[C@@H]2[C@H]3C(=O)OCC=C[C@H]3OC23C=CCN(Cn2nnc4ccccc42)C(=O)[C@@H]13 (stereo not given in full) | -0.628 | 0.0199 (inactive) | -0.124 (inactive) | 0.29 (inactive) | -0.0558 (inactive) | -1.27 (inactive) | -0.11 (inactive) | -0.331 (inactive) | -0.35 | -0.334 |
| CCCNC(=O)[C@@H]1c2ccccc2C(=O)N(Cc2ccc(OC(F)(F)F)cc2)[C@H]1c1ccc(CO)cc1 | 0.266 | 0.0357 (inactive) | 0.186 (inactive) | -0.966 (inactive) | -0.217 (inactive) | 0.532 (inactive) | 0.659 (inactive) | 1.34 (inactive) | 0.584 | 0.155 |
| CCCCC=C[C@@H](NC(=O)OCc1ccccc1Cl)c1ccccc1 | -0.656 | 1.33 (inactive) | -1.19 (inactive) | 0.0518 (inactive) | 0.84 (inactive) | 1.48 (inactive) | -1.32 (inactive) | -0.892 (inactive) | -1.2 | 0.0137 |
| COc1ccc([Si](C)(C)[C@H]2[C@H](CC(=O)N3Cc4ccccc4C[C@H]3CO)O[C@@]3(C(=O)N(Cc4ccc(N5CCOC5=O)cc4)c4ccccc43)[C@@H]2C)cc1 | -0.418 | -0.895 (inactive) | -3.41 (inactive) | -1.03 (inactive) | 0.732 (inactive) | 0.543 (inactive) | 0.166 (inactive) | -0.207 (inactive) | -2.27 | -0.105 |
| CC(C)N1CC=CC23O[C@@H]4C=CCCOC(=O)C4[C@H]2C(=O)N(CCCO)[C@@H]3C1=O (stereo not given in full) | 1.12 | -0.951 (inactive) | 0.348 (inactive) | -0.926 (inactive) | -0.276 (inactive) | 0.0977 (inactive) | -0.463 (inactive) | 0.32 (inactive) | -0.114 | 0.152 |
| COC(=O)[C@]1(CCS(=O)(=O)c2ccccc2)N=C(c2ccc(OCCCO)cc2)O[C@@H]1c1ccccc1N=[N+]=[N-] | -1.28 | 0.141 (inactive) | -3.19 (inactive) | 1.02 (inactive) | 0.963 (inactive) | 2.53 (inactive) | 0.548 (inactive) | -0.718 (inactive) | -2.26 | -0.0502 |
| COc1cccc(C)c1NC(=O)O[C@H]1[C@H](OC(=O)Nc2ccccc2-c2ccccc2)[C@H](OC(=O)Nc2ccccc2-c2ccccc2)[C@@H](OC)O[C@@H]1CO | -0.589 | -0.342 (inactive) | -1.13 (inactive) | -0.0569 (inactive) | 1.11 (inactive) | 1.25 (inactive) | -0.469 (inactive) | 0.0517 (inactive) | -0.575 | 0.248 |
| CCCCC(CC)C(O)C1C=CC2C(=O)N(c3ccccc3)C(=O)C2N1Nc1ccccc1F (stereo not given) | 0.518 | 0.814 (inactive) | 0.888 (inactive) | 0.301 (inactive) | 0.657 (inactive) | 0.732 (inactive) | 0.207 (inactive) | 0.644 (inactive) | 0.767 | 0.0727 |
| CCOC(=O)C[C@H]1[C@H](OC(=O)Cc2ccc3c(c2)OCO3)[C@@H](NC(=O)c2ccc3ccccc3n2)c2cc(OCCCO)ccc2N1C(=O)c1ccc2ccccc2n1 | 0.482 | -1.22 (inactive) | -0.145 (inactive) | -0.574 (inactive) | 0.325 (inactive) | -2.19 (inactive) | 2.08 (inactive) | 1.57 (inactive) | -0.172 | -0.0773 |
| CC(C)C[C@@H]1NC(=O)[C@@H]2C[C@H](C(=O)NCCCCCCN)[C@H](c3cccc(OCCO)c3)N2C1=O | -0.821 | -0.568 (inactive) | 0.542 (inactive) | 1.05 (inactive) | 0.379 (inactive) | 0.473 (inactive) | -0.0795 (inactive) | -0.74 (inactive) | -0.0399 | 0.0264 |
